Reference: the supplement of paper PMC6607015
Structures can show the parent of a compound that is named as a salt.

Experiments:
Conditions in all cases: compound concentration in added solution (µM; 5 µl added to 20 µl cells): 10; 18 h
A431 [1] = experiment: LBPA endosome anti-LBPA integrated intensity (sum per cell), Z-score; higher = more LBPA staining
Summary of the method: (§1)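 HeLa MZ or A431 cells were plated at 3,500 per well in 20 µl over 5 µl of 10 µM compound solution in duplicate 384-well imaging plates and fixed in 4% PFA after 18 h. Staining used the 6C4 anti-LBPA antibody, filipin, propidium iodide and CellTracker green, with four 20× images captured per well. MetaXpress segmentation measured integrated LBPA or filipin intensity per cell, across the whole cell or inside LBPA endosomes, and AcuityXpress normalised these into Z-scores.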

HeLa MZ [2] = experiment: as above
Summary of the method: as §1

A431 [3] = experiment: whole-cell filipin (free cholesterol) integrated intensity, Z-score; higher = more cholesterol staining
Summary of the method: as §1

HeLa MZ [4] = experiment: as above
Summary of the method: as §1

A431 [5] = experiment: filipin (cholesterol) integrated intensity within LBPA endosomes, Z-score; higher = more cholesterol in LBPA endosomes
Summary of the method: as §1

HeLa MZ [6] = experiment: as above
Summary of the method: as §1

Compound | LBPA endosome anti-LBPA integrated intensity (z-score) (A431 [1]) | LBPA endosome anti-LBPA integrated intensity (z-score) (HeLa MZ [2]) | whole-cell filipin (z-score) (A431 [3]) | whole-cell filipin (z-score) (HeLa MZ [4]) | filipin (z-score) (A431 [5]) | filipin (z-score) (HeLa MZ [6])
CCCCNc1ccc(C(=O)OCCOCCOCCOCCOCCOCCOCCOCCOCCOC)cc1 [Benzonatate] | -0.445 | -0.231 | -0.686 | -0.896 | -0.427 | -0.476
CC(C(=O)O)c1cccc(C(=O)c2ccccc2)c1 (stereo not drawn) [Ketoprofen] | -0.482 | -0.219 | -0.803 | -0.835 | -0.552 | -0.545
Cn1cnc([N+](=O)[O-])c1Sc1ncnc2[nH]cnc12 [Azathioprine] | -0.583 | -0.922 | -0.805 | -1.15 | -0.521 | -0.677
NC(=O)c1ncn([C@@H]2O[C@H](CO)[C@@H](O)[C@H]2O)n1 [Ribavirin] | -0.391 | -0.778 | -0.377 | -0.839 | -0.376 | -0.688
COc1cc(C(=O)OCCCN2CCCN(CCCOC(=O)c3cc(OC)c(OC)c(OC)c3)CC2)cc(OC)c1OC [Dilazep dihydrochloride] | 3.35 | 1.34 | 3.19 | 3.53 | 3.75 | 4.35
OC(c1cc(C(F)(F)F)nc2c(C(F)(F)F)cccc12)C1CCCCN1 (stereo not drawn) [Mefloquine hydrochloride] | 2 | -0.429 | 0.872 | -0.477 | 1.56 | 1.56
N[C@H]1CONC1=O [(S)-(-)-Cycloserine] | -0.455 | -0.138 | -0.147 | -0.221 | -0.457 | -0.283
COC(=O)C1=C(C)NC(C)=C(C(=O)OC(C)C)C1c1cccc2nonc12 (stereo not drawn) [Isradipine] | -0.123 | 0.656 | 0.258 | -0.179 | -0.13 | -0.161
CC(c1cc2ccccc2s1)N(O)C(N)=O (stereo not drawn) [Zileuton] | -0.514 | -0.465 | -0.358 | -0.366 | -0.391 | -0.425
CC(C)NC[C@@H](O)COc1ccc(CC(N)=O)cc1 [(R)-(+)-Atenolol] | -0.596 | -1.65 | -0.23 | -0.591 | -0.512 | -0.472
COc1cc([S+](C)[O-])ccc1-c1nc2cccnc2[nH]1 (stereo not drawn) [Sulmazole] | -0.64 | -1.23 | -0.818 | -0.362 | -0.483 | -0.399
CCCCc1nc(Cl)c(CO)n1Cc1ccc(-c2ccccc2-c2nnn[nH]2)cc1 [Losartan] | -0.107 | -0.132 | 0.421 | -0.132 | -0.313 | -0.537
CCN(CC)C(C)CN1c2ccccc2Sc2ccccc21 (stereo not drawn) [Ethopropazine hydrochloride] | 3.1 | 5.78 | 2.83 | 2.95 | 2.11 | 1.8
CCN(CC)Cc1cc(Nc2ccnc3cc(Cl)ccc23)ccc1O [Amodiaquin dihydrochloride dihydrate] | 2.13 | 2.23 | 0.894 | -0.209 | 1.78 | 1.72
CC1=C(C(=O)O)N2C(=O)[C@@H](NC(=O)[C@H](N)c3ccc(O)cc3)[C@H]2SC1 [Cefadroxil] | -0.651 | -1.02 | -0.697 | -0.675 | -0.507 | -0.626
COC(=O)C1=C(C#N)NC(C)=C(C(=O)OC(C)C)C1c1cccc([N+](=O)[O-])c1 (stereo not drawn) [Nilvadipine] | -0.407 | -0.929 | 0.11 | 0.875 | -0.268 | -0.158
CC1CS(=O)(=O)CCN1/N=C/c1ccc([N+](=O)[O-])o1 (stereo not drawn) [Nifurtimox] | -0.541 | -0.54 | 0.0023 | -0.211 | -0.444 | -0.628
OC[C@H]1O[C@@H](Oc2ccc(O)cc2)[C@H](O)[C@@H](O)[C@@H]1O [Arbutin] | -0.459 | 0.327 | -0.0729 | -0.0721 | -0.436 | -0.605
CC(C)(Oc1ccc(Cl)cc1)C(=O)O [Clofibric acid] | -0.512 | -0.676 | -0.43 | -0.52 | -0.514 | -0.568
O=S(=O)(O)CCS [Mesna] | -0.366 | 0.0893 | -0.163 | 0.141 | -0.454 | -0.55
O=C(O)Cc1cc(I)c(Oc2ccc(O)c(I)c2)c(I)c1 [Tiratricol, 3,3',5-triiodothyroacetic acid] | -0.369 | 0.145 | -0.472 | -0.883 | -0.548 | -0.66
Cc1cc(NS(=O)(=O)c2ccc(N)cc2)no1 [Sulfamethoxazole] | -0.371 | -0.141 | -0.446 | -0.158 | -0.446 | -0.3
Clc1ccc(CSC(Cn2ccnc2)c2ccc(Cl)cc2Cl)cc1 (stereo not drawn) [Sulconazole nitrate] | 0.249 | 1.59 | 1.22 | 1.32 | 0.361 | 0.461
